# Unmarked numbers belong to inactive results. Results filed as inconclusive are left out. Where a call stands in place of a potency, no number is given. The source made the active and inactive calls. Calls come from the whole dose curve.
# Experiments:
# [1] = target: Acetylcholinesterase (Homo sapiens) (UniProt P22303); assay: Acetylcholinesterase (AChE) small molecule antagonists: colormetric cell-based qHTS assay (AID 1347395); note: nearly all actives have a fitted effect of over 30% in size; note: potency is the fitted concentration of half-maximal effect
# Sequence of Acetylcholinesterase (Homo sapiens) (P22303 whole entry, looked up): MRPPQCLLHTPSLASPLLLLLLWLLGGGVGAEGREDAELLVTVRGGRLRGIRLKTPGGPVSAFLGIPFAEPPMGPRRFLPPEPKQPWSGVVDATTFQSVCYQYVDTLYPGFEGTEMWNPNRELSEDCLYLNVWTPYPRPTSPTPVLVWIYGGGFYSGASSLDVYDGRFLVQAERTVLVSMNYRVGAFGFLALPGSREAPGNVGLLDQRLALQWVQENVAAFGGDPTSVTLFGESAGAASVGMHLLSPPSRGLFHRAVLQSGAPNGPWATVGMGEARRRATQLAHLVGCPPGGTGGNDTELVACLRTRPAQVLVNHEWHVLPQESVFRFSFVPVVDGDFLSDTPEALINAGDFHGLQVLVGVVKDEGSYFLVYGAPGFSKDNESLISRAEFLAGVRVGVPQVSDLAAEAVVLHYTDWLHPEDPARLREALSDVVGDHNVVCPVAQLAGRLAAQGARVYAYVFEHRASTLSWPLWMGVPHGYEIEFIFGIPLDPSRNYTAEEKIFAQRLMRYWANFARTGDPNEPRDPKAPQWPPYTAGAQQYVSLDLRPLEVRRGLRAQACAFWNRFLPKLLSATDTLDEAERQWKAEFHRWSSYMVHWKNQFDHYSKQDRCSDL
# Procedure, shortened: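 Homogeneous whole-cell format. SH-SY5Y cells seeded overnight, dosed with compound (30 min, 37 C, 5% CO2), then given DTNB/acetylthiocholine cocktail for 90 min at 37 C; colorimetric signal.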
# [2] = target: Acetylcholinesterase (Homo sapiens) (UniProt P22303); assay: Acetylcholinesterase (AChE) small molecule antagonists: enzyme-based qHTS assay with human liver microsomes (AID 1347399); settings: Potency: qHTS inhibition; outcome: qHTS inhibition; note: nearly all actives have a fitted effect of over 60% in size
# Procedure, shortened: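 Recombinant human AChE (50 mU/mL in the enzyme mix) and human liver microsomes (0.25 mg/mL final) were preincubated with compound and NADPH (0.25 mg/mL final) for 30 min at 37 C. Acetylthiocholine/DTNB was then added; thiocholine was read colorimetrically after 10 min at room temperature.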
# [3] = target: Acetylcholinesterase (Homo sapiens) (UniProt P22303); assay: Acetylcholinesterase (AChE) small molecule antagonists: fluorescence cell-based qHTS assay (AID 1347398); settings: Potency: AChE activity; outcome: AChE activity; note: nearly all actives have a fitted effect of over 50% in size; note: potency is the fitted concentration of half-maximal effect
# Procedure, shortened: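 SH-SY5Y, 2,000 cells/well, attached overnight; cmpd 30 min 37 C; acetylthiocholine/Thiolite Green cocktail 40 min RT; fluorescence Ex/Em 490/520 nm.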
# [4] = target: Acetylcholinesterase (Homo sapiens) (UniProt P22303); assay: Acetylcholinesterase (AChE) small molecule antagonists: enzyme-based qHTS assay (AID 1347397); settings: Potency: AChE enzyme activity inhibition; outcome: AChE enzyme activity inhibition; note: nearly all actives have a fitted effect of over 55% in size; note: potency is the fitted concentration of half-maximal effect
# Procedure, shortened: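 Colorimetric DTNB read-out of thiocholine released from acetylthiocholine by recombinant human AChE (50 mU/mL as dispensed). Compounds were preincubated 30 min at RT before substrate/DTNB addition, with a 10 min RT reaction.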
compound,measurement,setting,value
CCOc1ccc2nc3cc(N)ccc3c(N)c2c1,Potency,[1],17.4 µM (active)
same,Potency,[2],inactive
CCN1/C(=C/C=C/c2sc3ccccc3[n+]2CC)Sc2ccccc21,Potency,[1],10.7 µM (active)
same,"activity change, negative = inhibition",[2],4.36% [at 23.6 µM]
CN1C(=O)c2ccc([N+](=O)[O-])cc2C1=O,Potency,[1],inactive
same,Potency,[2],inactive
CCCN(CCc1cccs1)[C@H]1CCc2c(O)cccc2C1,Potency,[1],13.8 µM (active)
same,Potency,[3],11 µM (active)
same,Potency,[2],inactive
CC(Cc1ccc(O)c(O)c1)C(C)Cc1ccc(O)c(O)c1 (configuration not stated),Potency,[1],inactive
same,Potency,[2],inactive
NC(=O)c1ccccc1,Potency,[4],inactive
COc1ccnc(CS(=O)c2nc3cc(OC(F)F)ccc3[nH]2)c1OC (configuration not stated),Potency,[1],inactive
same,Potency,[3],inactive
same,Potency,[2],inactive
CCCC(=O)OC[C@@H](OC(=O)CCC)[C@@H](OC(=O)CCC)[C@H](Cn1c2nc(=O)[nH]c(=O)c-2nc2cc(C)c(C)cc21)OC(=O)CCC,Potency,[1],inactive
same,Potency,[2],inactive
Cc1ccc(Cl)cc1Cl,Potency,[1],inactive
same,Potency,[3],inactive
same,Potency,[2],inactive
Cc1ccc2c(c1)CCCN2,Potency,[1],inactive
same,Potency,[2],inactive
CN1CCN(c2ccccc2/C=C2\SCCN(c3ccc(Cl)c(Cl)c3)C2=O)CC1,Potency,[1],inactive
same,Potency,[3],39.9 µM (active)
same,Potency,[2],inactive
COc1cc(N)c(Cl)cc1C(=O)NC1CCN(Cc2ccccc2)CC1,Potency,[1],17.4 µM (active)
same,Potency,[2],inactive
CC/C(=C(/c1ccc(O)cc1)c1ccc(OCCN(C)C)cc1)c1ccccc1,Potency,[1],41.7 µM (active)
same,Potency,[2],inactive
CC(C)CCCCCCCCCCCCCCC(=O)O,Potency,[1],inactive
same,Potency,[3],inactive
same,Potency,[2],inactive
CCN(Cc1cccc(S(=O)(=O)O)c1)c1ccc(C(=C2C=CC(=[N+](CC)Cc3cccc(S(=O)(=O)[O-])c3)C=C2)c2ccccc2)cc1,Potency,[1],inactive
same,Potency,[2],inactive
Clc1ccc(C(Cn2ccnc2)OCc2c(Cl)cccc2Cl)c(Cl)c1 (configuration not stated),Potency,[1],inactive
same,Potency,[2],inactive
COC(=O)c1ccccc1C(=O)c1ccc(OCCN2CCCCC2)cc1,Potency,[1],inactive
same,Potency,[2],inactive
CCOC(=O)c1ccc(NC(=O)CN2CCCCC2)cc1,Potency,[1],30.9 µM (active)
same,Potency,[2],inactive
O=C(CS(=O)Cc1ccco1)NC/C=C\COc1cc(CN2CCCCC2)ccn1 (configuration not stated),Potency,[1],38.9 µM (active)
same,Potency,[2],inactive
CCCN1C[C@H](CSC)C[C@@H]2c3cccc4[nH]cc(c34)C[C@H]21,Potency,[1],5.5 µM (active)
same,outcome,[2],inactive
N=C(N)c1ccc2cc(OC(=O)c3ccc(N=C(N)N)cc3)ccc2c1,Potency,[1],27.5 µM (active)
same,outcome,[2],inactive
Cc1ccc2c(c1)OCC(=O)CO2,Potency,[1],35.6 µM (active)
same,Potency,[2],inactive
O=S(=O)(c1ccc(OCc2ccccc2)cc1)c1ccccc1O,Potency,[1],inactive
same,Potency,[3],inactive
same,Potency,[2],inactive
CC[C@H](C)[C@H](N)C(=O)O,Potency,[1],inactive
same,Potency,[2],inactive
Nc1c(NC/C=C\COc2cc(CN3CCCCC3)ccn2)c(=O)c1=O,Potency,[1],13.5 µM (active)
same,"activity change, negative = inhibition",[2],0.669% [at 23.6 µM]
O=C(Nc1ccc(Cl)c(Cl)c1)c1cc(Cl)cc(Cl)c1O,Potency,[1],inactive
same,Potency,[3],inactive
same,Potency,[2],inactive
CCCCCCCCc1ccc(Nc2ccc(CCCCCCCC)cc2)cc1,Potency,[1],inactive
same,Potency,[3],inactive
same,Potency,[2],inactive
CCCCCCCCCC[N+](C)(CCCCCCCCCC)CCC[Si](OC)(OC)OC,Potency,[1],inactive
same,Potency,[2],inactive
CN1CCC(=C2c3ccccc3Sc3ccccc32)CC1,Potency,[1],inactive
same,Potency,[3],inactive
same,Potency,[2],inactive
COc1cc2nc(N3CCN(C(=O)C4CCCO4)CC3)nc(N)c2cc1OC (configuration not stated),Potency,[1],27.5 µM (active)
same,Potency,[2],inactive
O=S(=O)(O)c1ccc(N=Nc2c(O)ccc3ccccc23)cc1,Potency,[1],inactive
same,Potency,[2],inactive
CN(C(=O)c1c(O)c2ccccc2n(C)c1=O)c1ccccc1,Potency,[1],inactive
same,Potency,[2],inactive
C=CCc1cc(S(=O)(=O)c2ccc(O)c(CC=C)c2)ccc1O,Potency,[1],inactive
same,Potency,[2],inactive
CS(=O)(=O)c1ccc([C@@H](C[C@H]2CCC(=O)C2)C(=O)Nc2cnccn2)cc1Cl,Potency,[4],inactive
same,Potency,[3],inactive
same,Potency,[2],inactive
CNCC(O)c1ccc(O)c(O)c1 (configuration not stated),outcome,[4],inactive
same,outcome,[3],inactive
CN(C)CCOCCN(C)CCO,Potency,[4],inactive
same,Potency,[3],inactive
CN1CCCCC1CCN1c2ccccc2Sc2ccc(S(C)=O)cc21 (configuration not stated),Potency,[4],inactive
Cn1c(N)c(N=O)c(=O)n(C)c1=O,Potency,[4],inactive
same,Potency,[3],inactive
same,Potency,[2],inactive
[Cl][Pt-2]([Cl])([Cl])[Cl],Potency,[4],17.9 µM (active)
same,Potency,[3],35.7 µM (active)
Cc1cc2c(cc1C(F)(F)F)N(C(=O)Nc1ccc(Oc3cccnc3C)nc1)CC2,Potency,[4],inactive
same,Potency,[3],inactive
same,Potency,[2],inactive
CC(=O)OCC(CCn1cnc2cnc(N)nc21)COC(C)=O,Potency,[4],inactive
same,Potency,[3],inactive
same,Potency,[2],inactive
CCCCCCNC(=O)n1cc(F)c(=O)[nH]c1=O,Potency,[4],inactive
same,Potency,[3],inactive
same,Potency,[2],inactive
CCCCCCCC(=O)N(C)C,Potency,[4],inactive
same,Potency,[3],inactive
same,Potency,[2],inactive
CCCCNc1ccc(C(=O)OCCN(CC)CC)cc1,Potency,[4],30.9 µM (active)
same,Potency,[3],2.45 µM (active)
same,Potency,[2],inactive
CCCCCCCCCCCC(=O)NCCCN(C)C,Potency,[4],inactive
same,Potency,[3],31.7 µM (active)
same,Potency,[2],inactive
Cc1nnc(SCC2=C(C(=O)O)N3C(=O)[C@@H](NC(=O)Cn4cnnn4)[C@H]3SC2)s1,Potency,[4],inactive
same,Potency,[3],inactive
same,Potency,[2],inactive
CC(CCc1ccc2c(c1)OCO2)NN (configuration not stated),Potency,[4],inactive
same,Potency,[3],inactive
same,Potency,[2],inactive
O=C(OOC(=O)c1ccccc1)c1ccccc1,Potency,[4],inactive
same,Potency,[3],inactive
same,Potency,[2],inactive
Cc1ccc(N)cc1O,Potency,[4],inactive
same,Potency,[3],inactive
same,Potency,[2],inactive

# From PubChem BioAssay (Tox21)
